# Experimental data taken from ChEMBL document CHEMBL4513216, “Probing the Open Global Health Chemical Diversity Library for Multistage-Active Starting Points for Next-Generation Antimalarials” (ACS Infect Dis, 2020).
# About 2,100 (3.2%) of roughly 65,000 compounds showed an effect of 50% or more. The median lay at about -52%. The sample as a whole holds a higher share of strong results than the screen did.
# System: Plasmodium falciparum
# Assay: Screen against P. falciparum Asexual Blood Stage (ABS), at 5uM
# Type: functional, Dd2
# Details: tested at 5 uM
row,SMILES,INHIBITION
1,Cc1noc(C)c1CN1CCO[C@H]2CN(C(=O)N3CCCC3)C[C@H]21,-14.9%
2,O=C1CC2(CCN(CC3CC3)C2)CN1c1cccnc1 (stereo unspecified),-58.5%
3,NCC1CCN(C2CCN(c3ccc(-c4ccco4)cc3)CC2)C1 (stereo unspecified),91%
4,Cc1n[nH]c2c1C(c1ccncc1)SCC(=O)N2 (stereo unspecified),-28%
5,Cc1ccccc1CC(=O)N1C[C@@H](O)[C@H](N2CCC(F)(F)CC2)C1,-76.9%
6,Cc1cccc2c1ccn2CC(=O)NC[C@@H]1CCCN2CCCC[C@H]12,70.9%
7,Cn1ccnc1CN1CCN2C[C@H](OCc3cccnc3)C[C@H]2C1,-52.6%
8,COC[C@]12COC[C@H]1CN(Cc1cccnc1OC)C2,-130%
9,CC[C@H]1CN2CC[C@H]1C[C@@H]2CNC(=O)Nc1cccc(C#N)c1,-82.6%
10,CC(C)CCNc1c(C#N)c2c(c3nncn13)CN(C)CC2,-35.1%
11,OC(CNCc1ccccc1C(F)(F)F)c1ccccc1 (stereo unspecified),82.4%
12,CN(C)[C@@H]1CCN(C(=O)Cc2ccc(F)cc2)[C@H]1Cc1ccncc1,5.44%
13,CCOCCC(=O)N1C[C@@H]2CC[C@H]1CN(Cc1ccncc1)C2,-31.8%
14,O=S1(=O)CCC(n2cc(C3=CCN(CCc4ccccc4)CC3)cn2)C1 (stereo unspecified),-45.5%
15,COc1ccccc1CC(=O)N(CCN1CCOCC1)Cc1ccco1,-29.3%
16,Brc1ccc(CN2CCC(NCc3ncc[nH]3)CC2)cc1,83.5%
17,O=C(Nc1nccs1)C1CCCN1Cc1ccccn1 (stereo unspecified),93.7%
18,COCCN1CC=C(c2cccc(OC)c2)CC1,13.9%
19,O=C([C@@H]1C[C@@H]2CCN(Cc3ccccn3)C[C@H]2O1)N1CCCO1,-36.6%
20,Cc1nc(CN2CCCC(CCc3ccccc3C(F)(F)F)C2)no1 (stereo unspecified),45.9%
21,CS(=O)(=O)Cc1nc(CN2CC=C(c3ccccc3)CC2)cs1,-50.8%
22,CC(C)N1C(=O)C2(CCN(C)CC2)c2cc(F)ccc21,-10.7%
23,CNCc1cn(C[C@H]2C[C@@H]3CCN2C[C@@H]3C(=O)NC2CCCCC2)nn1,-152%
24,O=C(c1ccccc1)N1CCO[C@@H]2CNC[C@@H]21,-70.7%
25,CN(C)CCNC(=O)CCn1ncc2c(Cl)cccc21,71%
26,CCn1nc(C)c(CN2CCNCC2)c1C,-86.35%

row,SMILES,INHIBITION
1,CNC(=O)[C@H]1C[C@H]2OCC[C@H]2N(CC2CC2)C1,-40%
2,COCc1cncc2c1CCN(Cc1cccnc1)C2,-107%
3,Cn1ccnc1CN1CCCC(CCc2ccc(F)c(F)c2)C1 (stereo unspecified),74.5%
4,O=C(N[C@H]1CN[C@H]2CCCO[C@H]21)c1cscn1,-37.2%
5,Cc1cccc(C2(NCCCS(C)(=O)=O)CCCC2)c1,88.9%
6,Cc1noc(C)c1CN1CCO[C@H]2CN(Cc3nccn3C)C[C@H]21,-35.4%
7,Cc1ccc(C(C)NCc2cn(CCC(N)=O)c3ccccc23)cc1C (stereo unspecified),82.8%
8,CC(C)(C)c1cn2c(n1)C(CNCc1cnn3ccccc13)CCC2 (stereo unspecified),80%
9,CN1C(=O)CC2(CCNCC2)c2ccccc21,2.59%
10,CN1CCCC(c2cccc(Cc3ccccc3Cl)n2)C1 (stereo unspecified),70.3%
11,CCN1CCN(C[C@@H]2CN(c3ncc(Cl)cc3F)C[C@@H]2CO)CC1,92.2%
12,COc1cccc(CN2CCC(c3nn(CCN)c4nccnc34)C2)c1 (stereo unspecified),89.1%
13,Cc1cc(C(C)NCCN2CCC(N(C)C)CC2)c(C)s1 (stereo unspecified),81.6%
14,Cc1nc(CCN)cc(N2CCC(O)(c3ccc(Cl)cc3)CC2)n1,91.7%
15,CCc1noc(CC)c1CC(=O)N1CCN(C(C#N)C(C)C)CC1 (stereo unspecified),-154%
16,CN1[C@H](Cn2cccn2)C[C@@H]2CN(Cc3cccs3)CC[C@@H]21,75.8%
17,Cc1cccc(OCC(=O)N2CCN(C3CCOC3=O)CC2)c1C (stereo unspecified),-13.7%
18,Cc1nc(C2(NCC(=O)NC(=O)NCC(F)(F)F)CCCCC2)no1,-29.3%
19,COc1cc2nc(NCc3scnc3C)nc(N)c2cc1OC,89.8%
20,Cc1cc(CC(=O)N2CCN(CC3CC3)[C@@H]3CS(=O)(=O)C[C@@H]32)ccc1F,-75.7%
21,Cc1nc(CO[C@@H]2CC[C@H]3[C@H]2OCCN3Cc2cccnc2)cs1,-22.1%
22,O=S1(=O)NCC2(CCN(Cc3ccc(Cl)s3)C2)Oc2ncccc21 (stereo unspecified),-56.7%
23,O=C(C1CC(=O)N(c2ccccc2Br)C1)N1CCC2(CC1)OCCO2 (stereo unspecified),-113%
24,CC(C)C(=O)N1CCCC2(CCCN2Cc2cccnc2)C1 (stereo unspecified),-13.9%
25,c1cc(CN2CCO[C@H]3[C@H](OCC4CCCC4)CC[C@@H]32)ccn1,-71.1%
26,CN1CC=C(c2noc(CCC(=O)N3CCc4ccccc4C3)n2)CC1,-27.1%

row,SMILES,INHIBITION
1,CCc1nc(-c2ccc(C(=O)N3CCC4(CC3)OCCO4)cc2)no1,-52.5%
2,Cc1cc(C(=O)N2CC[C@@H](N(C)C)[C@@H]2Cc2ccccc2)no1,74.4%
3,O=C(Nc1ccc(Cn2cccn2)cc1)N1CCC2(CC1)OCCO2,-153%
4,O=C(N1CCCC1)N1C[C@@H]2CC[C@H]1CN(Cc1ccncc1)C2,-121%
5,COc1cccc(CNCc2cccnc2-n2cccn2)c1OC,70.1%
6,CN1CCC(N2CCN3C(=O)NC[C@H]3C2)CC1,-11%
7,Cc1ccc(N2CCO[C@H]3CN(Cc4ccncc4)C[C@H]32)nn1,-111%
8,CC(C)N(CCNC(=O)c1[nH]nc2ccc(I)cc12)C(C)C,86.9%
9,c1cnc(N2CCCC3(CCN(CC4CC4)C3)C2)nc1 (stereo unspecified),61.1%
10,Cc1ccccc1CN(CCN(C)C)Cc1ccc(S(C)(=O)=O)cc1,80.4%
11,CCOCC(O)CN1CCN(C(=O)Cc2ccc3c(c2)CCC3)CC1 (stereo unspecified),69.6%
12,CC(C)(C)n1cc(C(=O)NCCCn2ccnc2)c2cccnc21,-3.93%
13,CC(C)c1cc(N(C)Cc2cc(C3CC3)on2)n2nccc2n1,80.3%
14,O=C1Nc2ccccc2CC12CCCN2Cc1cccnc1 (stereo unspecified),-69.2%
15,CCCn1nc(C)c(-c2cncn2CC2(N(C)C)CCC(C)CC2)c1C (stereo unspecified),70.3%
16,O=C(c1c[nH]c2ncccc12)N(Cc1ccco1)C1CCCC1,87%
17,CCCS(=O)(=O)N1CCc2c(COCC)cncc2C1,-24.8%
18,CN1CCC(n2cc3nc(N)[nH]cc-3c2=O)CC1,-44.7%
19,Cc1ccc(CNC2CCN(CCc3ccncc3)CC2)cc1C,86.9%
20,Cc1ccc(N2CCO[C@H]3CN(Cc4ccc(F)cc4)C[C@H]32)nn1,-3.71%
21,COc1ccc(CNC(C)Cn2cccn2)c(OC)c1OC (stereo unspecified),-37.6%
22,Cc1nc(COC[C@@H]2CC[C@H]3NCC[C@H]3O2)cs1,-46.5%
23,CN(C)[C@@H]1CN(Cc2cccnc2)C[C@H]1c1cn(C)c2ccccc12,71.9%
24,O=C1CC[C@@H]2[C@@H](CCN2Cc2ccccn2)N1CC1CC1,-65.4%
25,NC(CC1CCCCC1)c1ccccc1 (stereo unspecified),55.4%
26,O=C1NC2(CCc3ccccc31)CCN(Cc1cccnc1)C2 (stereo unspecified),-111%

row,SMILES,INHIBITION
1,Cc1nc(NCC2CC2)nc2c1COCC21CCNC1 (stereo unspecified),-88.5%
2,CC(C)N(C)Cc1cncc2c1CCN(CC(=O)N(C)C)C2,-31.3%
3,CCOCC(O)CN1CCN(C(=O)Cc2ccc3c(c2)CCO3)CC1 (stereo unspecified),-3.91%
4,c1cc(CN2CC[C@@H]3CN(c4cnccn4)C[C@@H]3C2)ccn1,-72.2%
5,c1ccc(CCN2CCCC2c2cccc(Nc3nccs3)n2)cc1 (stereo unspecified),77%
6,OCCN1CCC(CNCc2ccc(N3CCCCC3)cc2)CC1,91.9%
7,c1ccc(CN2CCN3C[C@H](Oc4cccnc4)C[C@H]3C2)nc1,-10.5%
8,Cc1nc(C)c(CC(=O)N2CCCN(CC3CC3)C(C(C)C)C2)c(=O)[nH]1 (stereo unspecified),-23.8%
9,CCc1ccc2nc(NCCCN(CCO)CCO)cc(C)c2c1,83.4%
10,Cn1cccc1C(=O)N1C[C@H]2CN(Cc3cccnc3)C[C@H]2C1,31.3%
11,CN(C)C(=O)CN1CCO[C@H]2CN(c3ccccn3)C[C@H]21,-57.3%
12,COc1c(C2SCC(=O)Nc3[nH]ncc32)cc2c(c1OC)OCO2 (stereo unspecified),-32.3%
13,O=C(NCc1ccccn1)[C@H]1COC[C@H]2CN(C3CCCC3)C[C@H]21,-109%
14,CCS(=O)(=O)NC[C@]12COC[C@H]1CN(Cc1ccccn1)C2,-30.3%
15,CC(C)(C)C(=O)NS(=O)(=O)c1ccc(C#N)c(C(F)(F)F)c1,-87.2%
16,COc1ccc(C[C@H]2CNCC[C@@H]2OC)cc1,78.3%
17,c1ccc(N2CC3(CCN(Cc4cccnc4)C3)C2)nc1,-13.8%
18,CC(C)CN1CCCC1c1ccc(C(=O)Nc2cccnc2)s1 (stereo unspecified),87.5%
19,Cc1ccsc1CN(CCCN(C)C)Cc1ccccn1,77.9%
20,CC(Nc1ncnc2c1CCNC2)c1ccc2c(c1)CCCC2 (stereo unspecified),71.2%
21,COc1ccc(C(=O)C2CCCN(Cc3ccncc3)C2)c(OC)c1 (stereo unspecified),-17.9%
22,Cc1cc(C)n(C2CN(CC(O)c3cc(F)ccc3F)C2)n1 (stereo unspecified),84.7%
23,O=C(NCc1ccccn1)[C@]12COC[C@H]1CN(Cc1ccsc1)C2,-42.4%
